Here are results for 17 molecules from PMC5540273 (PLoS ONE, 2017).

Among the test systems are SGK2; SGK3; SGK; SIK2; SIK; SLK; SNRK; SRC; SRMS.
Conditions in all cases: concentration: 1 μM, replicates: in singlicate; n = 1
The subject of another assay is T1, SNARK.
T1 construct: gene NUAK2

SMILES strings stand for the structures.
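Also: KINOMEscan kinase panel screen.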

As for `COc1cc2nccc(Nc3cccc(Oc4ccccc4)c3)c2cc1OC.Cl` [GW284543], the “%Inh” value in the assay on SGK2 is recorded as 0%; in the assay with SGK3, 0%; in the assay with SGK, 37%; in the assay with SIK2 it was 0%; with SIK it was 0%; in the assay on SLK, 21%. Also, the “%Inh” value in the assay on SNARK is listed as 0%; in the assay on SNRK, 0%; in the assay with SRC it was 7%; in the assay on SRMS, 55%.
As to `CN(C)c1cc(-c2ccc3c(N)n[nH]c3c2)nc(N)n1` [GSK2219329], the “%Inh” value was 0% in the assay on SGK2; 3% in the assay with SGK3; 5% in the assay on SGK; 0% in the assay on SIK2; 0% in the assay on SIK; 13% in the assay with SLK. The “%Inh” value came to 0% in the assay on SNARK, 0% in the assay on SNRK, 12% in the assay with SRC and 0% in the assay on SRMS.
As for `COc1cccc(C2=C(Nc3cccc(C(=O)O)c3)C(=O)NC2=O)c1` [SB-390770], the “%Inh” value is reported as 11% in the assay on SGK2; 48% with SGK3; 8% in the assay on SGK; 7% in the assay on SIK2; 10% in the assay with SIK; 35% in the assay with SLK. For the same molecule, the “%Inh” value in the assay with SNARK was 72%; in the assay on SNRK it was 0%; with SRC, 0%; in the assay on SRMS, 0%.
For `COc1cc(Nc2ccnc3ccc(C(F)(F)F)cc23)cc(OC)c1OC` [GW577382], the “%Inh” value with SGK2 was found to be 0%; with SGK3 it was 0%; with SGK, 10%; with SIK2, 25%; with SIK, 31%; with SLK it was 24%. Besides, the “%Inh” value is given as 0% in the assay on SNARK, 0% with SNRK, 36% in the assay on SRC and 0% in the assay on SRMS.
As for `CCC(=O)c1c(-c2ccccc2)c2cc(Cl)ccc2c(=O)n1Cc1cc(S(C)(=O)=O)n(CC(N)=O)n1`, the “%Inh” value was 0% in the assay on SGK2; 0% with SGK3; 0% in the assay with SGK; 2% with SIK2; 0% in the assay on SIK; 0% in the assay on SLK. In addition, the “%Inh” value with SNARK, with SNRK, with SRC and in the assay on SRMS was 0% each time.
On to `O=c1cc(N2CCOCC2)nc2n(Cc3ccc(F)c(Cl)c3)ccn12` [GSK2297099], for which the “%Inh” value turned out to be 0% in the assay on SGK2; 19% in the assay with SGK3; 0% in the assay on SGK; 0% in the assay on SIK2; 0% in the assay on SIK; 0% with SLK. Moreover, the “%Inh” value in the assay with SNARK is reported as 20%; in the assay on SNRK, 0%; in the assay on SRC it was 0%; in the assay on SRMS it was 0%.
Consider `Cc1nnc(-c2ccc3ncn(-c4ccc(S(C)=O)cc4)c3c2)o1` (centres unmarked), for which the “%Inh” value was found to be 0% in the assay with SGK2; 0% in the assay on SGK3; 0% with SGK; 13% in the assay with SIK2; 20% with SIK; 14% with SLK. The “%Inh” value was determined as 0% with SNARK, 0% in the assay on SNRK, 5% in the assay on SRC and 0% in the assay with SRMS.
Turning to `COc1cc2nccc(Nc3ccc(OCc4ccc(NC(C)=O)cc4)cc3)c2cc1OC.Cl` [GW440135], the “%Inh” value in the assay on SGK2 is on record as 0%; in the assay with SGK3, 0%; in the assay with SGK it was 2%; with SIK2, 4%; with SIK, 0%; with SLK, 3%. For the same molecule, the “%Inh” value was 0% in the assay on SNARK, 0% in the assay on SNRK, 14% with SRC and 20% in the assay with SRMS.
Regarding `COC(=O)c1c(-c2ccccc2)c2cc(Br)ccc2c(=O)n1Cc1ccc(NC(=O)CCC(=O)O)cc1`, the “%Inh” value was 18% in the assay with SGK2; 0% in the assay with SGK3; 6% with SGK; 0% in the assay on SIK2; 6% in the assay on SIK; 1% with SLK. Moreover, the “%Inh” value in the assay on SNARK was found to be 0%; with SNRK, 0%; in the assay with SRC, 25%; in the assay with SRMS, 0%.
On to `COc1ccc(Nc2nccc(N3CCC(NS(=O)(=O)c4ccc(NC(C)=O)cc4)C3)n2)cc1` (centres unmarked) [GSK1379729], for which the “%Inh” value in the assay on SGK2 came out at 14%; with SGK3 it was 0%; in the assay on SGK, 10%; with SIK2, 18%; in the assay with SIK it was 2%; in the assay on SLK, 18%. Besides, the “%Inh” value with SNARK was 2%; in the assay on SNRK, 9%; with SRC, 6%; with SRMS it was 0%.
In the case of `CCC(=O)c1c(-c2ccccc2)c2cc(Cl)ccc2c(=O)n1Cc1cc(S(C)(=O)=O)n(CCC(C)(C)O)n1`, the “%Inh” value in the assay on SGK2 was 4%; in the assay with SGK3 it was 0%; in the assay with SGK it was 4%; in the assay with SIK2, 7%; in the assay with SIK, 11%; with SLK it was 21%. Moreover, the “%Inh” value is on record as 1% in the assay with SNARK, 27% in the assay with SNRK, 0% with SRC and 0% with SRMS.
Consider `Nc1n[nH]c2ncc(-c3ccccc3)cc12` [SB-517081], for which the “%Inh” value in the assay with SGK2 is reported as 2%; with SGK3 it was 9%; with SGK it was 7%; in the assay with SIK2, 12%; with SIK, 2%; with SLK it was 0%. For the same molecule, the “%Inh” value was determined as 0% in the assay on SNARK, 0% in the assay on SNRK, 0% in the assay with SRC and 8% with SRMS.
On to `COc1cccc(C2=C(N(C)c3ccccc3)C(=O)NC2=O)c1` [SB-334865], for which the “%Inh” value with SGK2 was 0%; with SGK3, 3%; in the assay with SGK, 0%; in the assay with SIK2 it was 0%; in the assay with SIK it was 0%; with SLK, 13%. Further, the “%Inh” value in the assay on SNARK, in the assay on SNRK, in the assay with SRC and in the assay on SRMS was 0% throughout.
As for `Nc1n[nH]c2nnc(-c3ccccc3)c(-c3ccccc3)c12` [GW554060], the “%Inh” value turned out to be 0% in the assay with SGK2; 1% in the assay on SGK3; 24% with SGK; 0% in the assay on SIK2; 0% in the assay with SIK; 24% in the assay on SLK. Also, the “%Inh” value in the assay on SNARK, with SNRK, in the assay with SRC and with SRMS was 0% each time.
`CCS(=O)(=O)c1ccc(OC)c(Nc2ncc(-c3ccc(F)cc3)o2)c1.Cl` [GW591947]: the “%Inh” value in the assay with SGK2 stood at 2%; in the assay on SGK3, 0%; in the assay on SGK, 0%; in the assay on SIK2, 0%; in the assay with SIK, 2%; in the assay with SLK it was 6%. In addition, the “%Inh” value with SNARK, in the assay on SNRK, with SRC and in the assay with SRMS was 0% throughout.
Regarding `Cc1cccc(-c2nc(Nc3ccc4c(cnn4C)c3)c3ccccc3n2)n1` [GW876731], the “%Inh” value amounted to 37% in the assay with SGK2; 3% in the assay with SGK3; 0% in the assay on SGK; 0% in the assay on SIK2; 0% with SIK; 2% with SLK. Moreover, the “%Inh” value was 21% in the assay on SNARK, 0% in the assay on SNRK, 11% in the assay on SRC and 0% with SRMS.
With `COc1cc2ncn(-c3cc(OCCCc4ccccc4)c(C(N)=O)s3)c2cc1OC` [GSK205189], the “%Inh” value is given as 0% in the assay with SGK2; 0% in the assay on SGK3; 0% in the assay with SGK; 0% with SIK2; 2% with SIK; 79% in the assay on SLK. The “%Inh” value in the assay with SNARK, in the assay with SNRK, in the assay with SRC and with SRMS was 0% throughout.
